Source: PubChem BioAssay
This is a sample that favours compounds with a hit; in the whole collection about 8% have one here.
MCF10A rereplic: induces DNA re-replication in MCF 10a normal breast cells. actives 2.9% (n = 350,000). MCF 10A DNA re-replication, Hoechst nuclear intensity, 48 h. Potency, µM (series often up to 46.1 µM), hits mostly activators; also: nearly all actives have a fitted effect of over 50% in size
HT1080 IDH1KD tx: toxicity to HT-1080 IDH1 knockdown cells (counter line); HT-1080 IDH1 knockdown viability, ATP luminescence, 48 h; Potency, µM (top dose mostly 46.1 µM), usual class: cytotoxic; actives 2% (n = 360,000); AID 686971
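After a 2 h attachment period, IDH1KD HT-1080 cells took pin-transferred compound for 48 h at 37 °C; ATP-based luminescence after 10 min room-temperature reagent incubation reported viability.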
KB-3-1 tox: kills parental KB-3-1 adenocarcinoma cells | KB-3-1 viability, CellTiter-Glo ATP luminescence, 72 h | Potency, µM (top dose mostly 46.1 µM), hits mostly cytotoxic | actives 1.4% (n = 400,000); also: nearly all actives have a fitted effect of over 60% in size
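72 h, 37 °C compound treatment of KB-3-1 parental cells; CellTiter-Glo added, 10 min, luminescence read. Data corrected against DMSO-only plates and normalized before curve fitting.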
HT1080NT lethal: kills 2HG-producing HT-1080-NT fibrosarcoma cells; HT-1080-NT fibrosarcoma viability, CellTiter-Glo ATP luminescence, 48 h; Potency, µM (series often up to 46.1 µM), usual class: cytotoxic; actives 1.6% (n = 360,000); AID 686970;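 also: NT is the 2HG producing partner of a matched IDH1 knockdown line; nearly all actives have a fitted effect of over 55% in size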
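Luminescent CellTiter-Glo readout after 48 hours of compound exposure at 37 degrees C defined viability of HT-1080-NT cells. Activity was normalized to DMSO wells and cell-free media wells; concentration-response curves were fitted and assigned curve classes.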
KB-V1 cytotox: kills drug-selected multidrug resistant KB-V1 cells | KB-V1 MDR cells viability, CellTiter-Glo, 72 h | Potency, µM (highest dose often 46.1 µM), actives largely listed as cytotoxic | actives 3.4% (n = 400,000) | AID 1347076; also: nearly all actives have a fitted effect of over 60% in size
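Potencies derive from concentration-effect curves fitted to normalized luminescence (CellTiter-Glo) of KB-V1 cells treated for 72 h at 37 degrees C in phenol-red-free DMEM containing 10% FBS.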
SW480 rerep: inducers of DNA re-replication in SW480 colon cancer cells; SW480 DNA re-replication, Hoechst DNA content imaging, 48 h; Potency, µM (doses to about 46.1 µM), hits mostly activators; actives 1.8% (n = 340,000); AID 624297; also: nearly all actives have a fitted effect of over 55% in size
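First, 250 cells per well were seeded. Next, compound or vehicle (23 nL) was pinned in, plates sat 48 hr at 37 C. Finally Hoechst was added for 40 min before fluorescence scanning.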
Large screens that a line does not name were inactive; ! = a repeat was not active. Calls follow the shape of the dose curve; as a rule, active = well fitted curve in the direction sought with a large enough effect; inconclusive = small, poorly fitted or top-dose-only effect, or another doubt; inactive = no such curve, though single readings can be large; an effect the other way counts as inactive or inconclusive.

COCCC(=O)N1CCC(Oc2ccc(C(=O)NC3CCOC(C)(C)C3)cc2)CC1 (stereo not given)	none
O=C(O)c1ccccc1NS(=O)(=O)c1cccc(-n2sc3ccccc3c2=O)c1	MCF10A rereplic 14.6µM, HT1080 IDH1KD tx inconclusive, KB-V1 cytotox inconclusive, SW480 rerep inconclusive
CCOC(=O)C1(Cc2cccc(OC)c2)CCN(Cc2cc(OC)ccc2OC)CC1	MCF10A rereplic inconclusive, HT1080 IDH1KD tx inconclusive, SW480 rerep 23µM
O=C(Nc1nc(-c2ccc3c(c2)OCCO3)cs1)c1ccc(S(=O)(=O)N2CCCCC2)cc1	KB-3-1 tox inconclusive, HT1080NT lethal inconclusive, KB-V1 cytotox 8.2µM
Cc1c(C)c2c(c(C)c1OC(=O)CCC(=O)O)CC[C@@](C)(CCC[C@H](C)CCC[C@H](C)CCCC(C)C)O2	none (no result: HT1080 IDH1KD tx, KB-3-1 tox, HT1080NT lethal, KB-V1 cytotox)
O=C(c1ccc2c(c1)N(Cc1ccc(Cl)cc1)C(=O)c1ccccc1S2=O)N1CCOCC1 (stereo not given)	none (no result: MCF10A rereplic, HT1080 IDH1KD tx, HT1080NT lethal, SW480 rerep)
COc1ccccc1-c1noc(-c2ccccc2C(=O)Nc2cccnc2)n1	KB-V1 cytotox 10.3µM
C=CCNC(=S)N/N=C(\C)c1ccc(OC)cc1	SW480 rerep inconclusive
O=c1[nH]c(C2CCN(S(=O)(=O)c3ccc4c(c3)OCCO4)CC2)nc2c1nnn2Cc1cccc(F)c1	SW480 rerep inconclusive
c1ccc2c(c1)CC/C2=N/Nc1nc2ccccc2[nH]1	MCF10A rereplic 23µM, HT1080 IDH1KD tx inconclusive, HT1080NT lethal inconclusive, KB-V1 cytotox inconclusive, SW480 rerep inconclusive
O=C(NCC(=O)N1CCN(c2ccccc2O)CC1)c1ccccc1	none
NC(=O)c1c(NC(=O)CSc2nnc(Cc3ccccc3)n2Cc2ccco2)sc2c1CCC2	HT1080 IDH1KD tx inconclusive, KB-V1 cytotox 14.6µM
CCN(CC)c1ccc(NS(=O)(=O)c2cc3[nH]c(=O)c(=O)[nH]c3cc2C)c(C)c1	KB-V1 cytotox inconclusive (no result: MCF10A rereplic, HT1080 IDH1KD tx, HT1080NT lethal, SW480 rerep)
CCOc1cc(/C=C\[N+](=O)[O-])ccc1OCC(=O)N1CCOCC1	MCF10A rereplic 6.51µM, HT1080 IDH1KD tx 18.4µM, HT1080NT lethal inconclusive, KB-V1 cytotox inconclusive
COc1ccc(OC)c(C2CC(=O)c3c([nH]c(C(=O)OCC4CCCCC4)c3C)C2)c1 (stereo not given)	none (no result: MCF10A rereplic, HT1080 IDH1KD tx, HT1080NT lethal, SW480 rerep)
Cc1ccc2nc(CN3CCN(C(=O)Nc4ccc(C)c(F)c4)CC3)oc2c1	none (no result: MCF10A rereplic, HT1080 IDH1KD tx, HT1080NT lethal, SW480 rerep)
N#C/C(=C\c1c[nH]c2ccc(Br)cc12)c1ccccn1	MCF10A rereplic inconclusive, HT1080 IDH1KD tx inconclusive, HT1080NT lethal 25.9µM, SW480 rerep inconclusive
COc1cccc(/C=N/NC(=O)CN2CC(c3ccccc3)CC2=O)c1O (stereo not given)	MCF10A rereplic inconclusive, HT1080 IDH1KD tx inconclusive, KB-3-1 tox inconclusive, HT1080NT lethal inconclusive, KB-V1 cytotox inconclusive, SW480 rerep 7.3µM
COc1cc(OC)c(N(C)S(=O)(=O)c2cccc(C(=O)OCC(=O)N(C)Cc3ccccc3)c2)cc1Cl	none
CCCCCCNC(=O)Nc1nnc(-c2ccncc2)s1	KB-3-1 tox inconclusive (no result: MCF10A rereplic, HT1080 IDH1KD tx, HT1080NT lethal, SW480 rerep)
COC(=O)c1ccc(/C=N\N2CCN(c3ccccc3)CC2)cc1	none
Cc1ccc(OCC(=O)NNC(=O)C2CSC3(C)CCC(=O)N23)cc1 (stereo not given)	none
COc1ccc(NC2=C(Cl)C(=O)N(CCc3ccccc3)C2=O)c(OC)c1	KB-V1 cytotox 13µM
Cc1cc([N+](=O)[O-])cc(/C=N/n2c(C)nc3ccccc3c2=O)c1O	MCF10A rereplic 16µM, HT1080 IDH1KD tx inconclusive, HT1080NT lethal inconclusive, KB-V1 cytotox inconclusive, SW480 rerep inconclusive
CNc1cc(-n2nc(C)cc2-c2ccccc2)ncn1	none
CCSc1nsc(NC(=O)Nc2cccc(OC)c2)n1	HT1080 IDH1KD tx inconclusive, KB-3-1 tox inconclusive, HT1080NT lethal inconclusive, KB-V1 cytotox inconclusive
CCOc1ccc(CNC(=O)C2=Cc3cccc(OC)c3OC2)cc1	none (no result: MCF10A rereplic, HT1080 IDH1KD tx, HT1080NT lethal, SW480 rerep)
Cc1ccccc1Cc1c(C)nc2c(C(=O)N3CCN(Cc4ccc5c(c4)OCO5)CC3)cnn2c1C	HT1080 IDH1KD tx inconclusive, KB-V1 cytotox 8.2µM
C=CCNC(=O)C(=O)NCCOc1ccccc1Cl	MCF10A rereplic inconclusive, HT1080 IDH1KD tx inconclusive, KB-3-1 tox 7.31µM, HT1080NT lethal inconclusive, SW480 rerep 20.6µM
Cc1sc2ncnc(NCc3ccco3)c2c1C	KB-3-1 tox 6.5µM, KB-V1 cytotox 2.6µM
CC(Oc1ccccc1)C(=O)N1CCc2ccccc2C1 (stereo not given)	HT1080NT lethal inconclusive
Cc1ccc(NS(=O)(=O)c2cc3c(cc2F)NC(=O)CC3)cc1Cl	KB-3-1 tox inconclusive (no result: MCF10A rereplic, HT1080 IDH1KD tx, HT1080NT lethal, SW480 rerep)
C=CCN(CC=C)Cc1c(O)ccc2c1oc(=O)c1ccccc12	KB-V1 cytotox 10.3µM
O=C(OCC(O)C1OC(c2ccccc2)OC(COC(=O)c2ccccc2)C1O)c1ccccc1 (stereo not given)	HT1080NT lethal inconclusive (no result: MCF10A rereplic, SW480 rerep)
O=C(COc1ccccc1)NCC(=O)Nc1cccc2ccccc12	KB-3-1 tox inconclusive, KB-V1 cytotox 18µM
O=C(NC1CCS(=O)(=O)C1)c1cc2c(=O)n3ccccc3nc2n1Cc1ccccc1 (stereo not given)	none (no result: MCF10A rereplic, SW480 rerep)
O=C(/C=C\c1cccs1)c1c(O)ccc2ccc(=O)oc12	MCF10A rereplic 21µM, HT1080 IDH1KD tx 23µM, KB-3-1 tox inconclusive, HT1080NT lethal inconclusive
COc1ccccc1CNC(=O)COC(=O)c1ccc2c(=O)n3c(nc2c1)CCCCC3	none
C=CCCC(=O)Nc1nc(C)c(-c2csc(Nc3ccccc3OC)n2)s1	HT1080 IDH1KD tx 16µM, KB-3-1 tox 7.3µM, HT1080NT lethal inconclusive, KB-V1 cytotox inconclusive, SW480 rerep inconclusive
COc1ccc(N(CC(=O)NC2CCCC2)C(=O)Cn2nnc(-c3ccc(C)cc3)n2)cc1	KB-V1 cytotox 16.4µM
CCN(CC)CCOc1ccc(/C(=C(/Cl)c2ccccc2)c2ccccc2)cc1	MCF10A rereplic 4.1µM!, HT1080 IDH1KD tx 18µM!, KB-3-1 tox inconclusive, HT1080NT lethal 18µM, KB-V1 cytotox inconclusive
CN(C)CCOc1ccc(C(C)(C)c2ccccc2)cc1	none
O=C1CCCc2c1cc(-c1ccccc1)n2-c1ccccc1	HT1080 IDH1KD tx inconclusive, KB-3-1 tox 16µM, HT1080NT lethal inconclusive, KB-V1 cytotox 12µM
NC(=O)C1CCN(c2nnc(-c3ccc(Br)cc3)s2)CC1	none (no result: MCF10A rereplic, HT1080 IDH1KD tx, HT1080NT lethal, SW480 rerep)
COc1cc(C2CC(=O)N(CC(=O)Nc3ccccc3F)c3ccccc3S2)cc(OC)c1OC (stereo not given)	KB-V1 cytotox inconclusive (no result: MCF10A rereplic, HT1080 IDH1KD tx, HT1080NT lethal, SW480 rerep)
COc1ccccc1NC(=O)Cn1c(=O)n(Cc2nc(-c3ccccc3)no2)c(=O)c2ccccc21	none (no result: MCF10A rereplic, HT1080 IDH1KD tx, HT1080NT lethal, SW480 rerep)
CCCCN(C)CCNC(=O)CCNC(=O)Cn1ccc2ccccc2c1=O	KB-V1 cytotox inconclusive
CCCC(=O)N1CCN(c2ccc(NC(=S)NC(=O)CC)cc2)CC1	KB-V1 cytotox 23µM
